# Results as given in PubChem BioAssay (NCI).
# This is part of a sample that, as a whole, favours compounds with a hit. Of some 83,000 tested, about 20% had one in any assay.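 The test compound was applied at a single concentration to cells in 96-well plates for 48 hours, and percent growth was recorded.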 Values without a mark were called inactive. Calls of active or inactive are those of the source. The calls were made as follows: active = growth percent below 10; inactive = the rest.
# How the values were obtained:
# Test in all cases: NCI-60 one-dose screen, 48 h (100 = growth as untreated, 0 = no growth, -100 = all killed)
# Conditions in all cases: 10 µM unless noted
# T-47D breast = tested on: T-47D breast
# MDA-MB-435 melanoma = tested on: MDA-MB-435 melanoma
# SW-620 colon = tested on: SW-620 colon
# MCF7 breast = tested on: MCF7 breast
# HCC-2998 colon = tested on: HCC-2998 colon
# KM12 colon = tested on: KM12 colon
# HCT-116 colon = tested on: HCT-116 colon
# BT-549 breast = tested on: BT-549 breast
SMILES,growth (T-47D breast),growth (MDA-MB-435 melanoma),growth (SW-620 colon),growth (MCF7 breast),growth (HCC-2998 colon),growth (KM12 colon),growth (HCT-116 colon),growth (BT-549 breast)
CCc1nc2ccccc2[nH]1,123%,113%,104%,88.7%,110%,113%,–,–
COc1ccc(N=c2nc3sc4cc(Cl)ccc4n3c(N)c2C#N)cc1,73.7%,99.6%,81.1%,61.2%,95.5%,24.7%,93.7%,–
O=C(/C=C/c1ccccc1)c1ccc2ccccc2c1,47.4%,103%,–,49.9%,–,93.2%,-5.91% (active),–
C[C@@H]1C(=O)N(C[C@H](Cc2ccccc2)NC(=O)OCc2ccccc2)[C@]1(Cc1ccccc1)C(=O)OC(C)(C)C,43.3%,76.9%,83.2%,61.1%,87.7%,70.3%,–,–
CCC(O)(C(c1ccccc1)c1ccccn1)C(c1ccccc1)c1ccccn1 (stereo not drawn),92.3%,117%,120%,101%,–,106%,99.4%,–
N#Cc1c(Oc2ccc([N+](=O)[O-])cc2)nc2sc3cc(Cl)ccc3n2c1=N,60.2%,111%,–,61.8%,117%,47.7%,105%,–
Nc1c(C(=O)Nc2ccccc2)sc2nc3c(cc12)CCCCCC3,38.2%,-17% (active),27.5%,12.1%,13.4%,15.8%,2.39% (active),–
CCCCn1c(=O)[nH]c(N)c(C(c2ccc(F)cc2)c2c(N)[nH]c(=O)n(CCCC)c2=O)c1=O,39.6%,64.7%,–,46.8%,72.9%,61.3%,–,–
Cc1cc2c(F)c(Oc3ncnc(Nc4ccc(N5C[C@@H](C)N[C@@H](C)C5)cc4)c3C#N)cc(F)c2[nH]1,-1.93% (active),19.9%,3.6% (active),12.3%,84.1%,11.9%,–,–
Fc1ccc(Nc2nc(Nc3ccc(-c4nc5ccccc5[nH]4)cc3)c3cn[nH]c3n2)cc1,12.1%,90.3%,10.9%,4.38% (active),82.9%,54.4%,–,–
COc1cc2oc(-c3cccc(C(=O)Nc4ccc(C#N)cc4)c3)cc(=O)c2c(O)c1OC,–,68.3%,78%,48.5%,83.1%,–,55.5%,44.7%
Cc1cc(NS(=O)(=O)c2ccccc2)c(OS(=O)(=O)c2ccccc2)cc1C,109%,122%,107%,93.7%,106%,107%,96.1%,–
